Experimental data reported in the supplement of paper PMC10849652.
About 7,900 targets were measured; listed, in parts, are those with a hit and a random draw of the rest. About 0.6% of all pairs of compound and target were hits.

Assays:
Experiment in all cases: log2 fold change, soluble protein after heating vs DMSO (PISA); higher = thermal stabilisation; K562 cells, 10 uM, 30 min; active = over 0.2 and 3.5 SD of the protein, either way, in both replicates (recomputed)
[1] = compound: CC[C@@H]1C(=O)N(C)c2cnc(Nc3ccc(C(=O)NC4CCN(C)CC4)cc3OC)nc2N1C1CCCC1
Outline: (§1)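 Thermal stability values are relative to control samples and come from duplicates. They are expressed as log2 fold changes. For measurement, K562 cells (2×10^6 cells/mL) received 10 μM compound for 30 min, and aliquots were heated for 3 min over 48°C-58°C, pooled, and extracted at 4°C in PBS with 0.5% NP-40. Soluble protein, the supernatant after 21,000xg for 90 min, was quantified by TMTpro 16plex LC-MS/MS with equalised channel sums.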

[2] = compound: CC[C@@H]1C(=O)N(C)c2cnc(Nc3ccc(C(=O)N[C@H]4CC[C@H](N5CCN(CC6CC6)CC5)CC4)cc3OC)nc2N1C(C)C [volasertib]
Outline: as §1

[3] = compound: CC[C@H](C)N1C=C(C2=C(C=C(C=C21)C3=CN=C(C=C3)N4CCNCC4)C(=O)NCC5=C(C=C(NC5=O)C)C)C
Outline: as §1

[4] = compound: CC[C@H](C)[C@@H](C(=O)N[C@@H]([C@@H](C)O)C(=O)N[C@@H](CC(C)C)C(=O)[C@]1(CO1)C)NC(=O)[C@H]([C@@H](C)CC)N(C)C(=O)C [epoxomicin]
Outline: as §1

[5] = compound: CCn1c(C(=O)N(C2CC2)C2CC2)cc2c3c(ncn3C)c(Nc3cc(C)n(C)n3)nc21
Outline: as §1

[6] = compound: CCn1cc(-c2ccnc3[nH]c(-c4cccc(CN(C)C)c4)cc23)c(-c2ccc(NC(=O)N(C)C)cc2)n1
Outline: as §1

[7] = compound: CN(C)CC(=O)Nc1ccc2[nH]c(=O)c3ccccc3c2c1
Outline: as §1

[8] = compound: CN(CCOC1=CC=C(C=C1)C[C@H]2C(=O)NC(=O)S2)C3=CC=CC=N3 (racemic) [rosiglitazone]
Outline: as §1

[9] = compound: CN1C2=C(C3=C1C(=O)N(N=C3)CC4=CC(=CC=C4)N)SC(=C2)S(=O)C
Outline: as §1

[10] = compound: CN1CCC(CNc2ccc3ncc(-c4cccc(OC(F)(F)F)c4)n3n2)CC1
Outline: as §1

[11] = compound: CN1CCN(CCOc2cc(OC3CCOCC3)c3c(Nc4c(Cl)ccc5c4OCO5)ncnc3c2)CC1 [saracatinib]
Outline: as §1

[12] = compound: CN1CCN(c2nc(C3=C(c4c[nH]c5ccccc45)C(=O)NC3=O)c3ccccc3n2)CC1 [sotrastaurin]
Outline: as §1

[13] = compound: CN1CC[C@H](c2c(O)cc(O)c3c(=O)cc(-c4ccccc4Cl)oc23)[C@H](O)C1 [alvocidib]
Outline: as §1

[14] = compound: CN1CCc2c(c3ccccc3n2Cc2ccc(C(=O)NO)cc2)C1 [Tubastatin A]
Outline: as §1

[15] = compound: CNC(=O)C1=CC=CC=C1NC2=NC(=NC=C2Cl)NC3=C(C=C(C=C3)N4CCOCC4)OC
Outline: as §1

[16] = compound: CNC(=O)c1ccc(Nc2ncc(C(F)(F)F)c(NCc3nccnc3N(C)S(C)(=O)=O)n2)cc1 [defactinib]
Outline: as §1

[17] = compound: CNCc1ccc(-c2[nH]c3cc(F)cc4c3c2CCNC4=O)cc1 [rucaparib]
Outline: as §1

[18] = compound: CNc1nc(-c2ccc3c(N)n[nH]c3c2)cc(N2C[C@@H](C(=O)NC3CCCCC3)CC[C@H]2C)n1
Outline: as §1

[19] = compound: COC(=O)N[C@@H](C)CNc1nccc(-c2cn(C(C)C)nc2-c2cc(Cl)cc(NS(C)(=O)=O)c2F)n1 [encorafenib]
Outline: as §1

[20] = compound: COC(=O)[C@H](CCSC)NC(=O)C1=C(C=C(C=C1)NC[C@H](CS)N)C2=CC=CC=C2
Outline: as §1

Measured: log2 fold change

PRUNE1 (UniProt Q86TP1)
UniProt Q86TP1, sequence (Q86TP1 whole entry, looked up): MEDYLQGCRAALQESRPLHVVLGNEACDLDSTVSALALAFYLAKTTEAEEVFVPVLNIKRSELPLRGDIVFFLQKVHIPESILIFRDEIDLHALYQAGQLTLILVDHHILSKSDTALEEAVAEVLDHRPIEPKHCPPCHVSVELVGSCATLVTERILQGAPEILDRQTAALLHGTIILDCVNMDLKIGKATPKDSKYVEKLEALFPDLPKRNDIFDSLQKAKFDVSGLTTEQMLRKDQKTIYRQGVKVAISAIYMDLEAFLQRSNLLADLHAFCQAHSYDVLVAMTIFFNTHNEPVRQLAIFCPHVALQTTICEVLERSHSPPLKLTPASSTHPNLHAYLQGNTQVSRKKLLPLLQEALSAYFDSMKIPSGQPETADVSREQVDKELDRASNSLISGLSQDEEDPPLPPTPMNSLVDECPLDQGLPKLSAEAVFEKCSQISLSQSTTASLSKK
inactive: [1] -0.083 | [3] 0.067 | [4] 0.012 | [5] -0.035 | [6] -0.024 | [7] -0.018 | [8] 0.04 | [9] -0.079 | [10] -0.089 | [11] -0.071 | [12] -0.045 | [13] -0.053 | [14] 0.017 | [15] 0.007 | [16] -0.05 | [17] 0.027 | [18] 0.033 | [19] 0.006 | [20] 0.005
active: [2] -0.417

PDS5A (UniProt Q29RF7)
inactive: [1] -0.213 | [2] -0.447 | [3] 0.137 | [4] 0.29 | [5] -0.086 | [6] 0.012 | [7] -0.107 | [8] 0.246 | [9] 0.042 | [10] -0.203 | [11] -0.094 | [13] -0.122 | [14] -0.235 | [15] 0.051 | [16] -0.045 | [17] -0.025 | [18] 0.053 | [19] 0.028 | [20] 0.006
active: [12] -0.62

PPP6R1 (UniProt Q9UPN7)
UniProt Q9UPN7, sequence (Q9UPN7 whole entry, looked up): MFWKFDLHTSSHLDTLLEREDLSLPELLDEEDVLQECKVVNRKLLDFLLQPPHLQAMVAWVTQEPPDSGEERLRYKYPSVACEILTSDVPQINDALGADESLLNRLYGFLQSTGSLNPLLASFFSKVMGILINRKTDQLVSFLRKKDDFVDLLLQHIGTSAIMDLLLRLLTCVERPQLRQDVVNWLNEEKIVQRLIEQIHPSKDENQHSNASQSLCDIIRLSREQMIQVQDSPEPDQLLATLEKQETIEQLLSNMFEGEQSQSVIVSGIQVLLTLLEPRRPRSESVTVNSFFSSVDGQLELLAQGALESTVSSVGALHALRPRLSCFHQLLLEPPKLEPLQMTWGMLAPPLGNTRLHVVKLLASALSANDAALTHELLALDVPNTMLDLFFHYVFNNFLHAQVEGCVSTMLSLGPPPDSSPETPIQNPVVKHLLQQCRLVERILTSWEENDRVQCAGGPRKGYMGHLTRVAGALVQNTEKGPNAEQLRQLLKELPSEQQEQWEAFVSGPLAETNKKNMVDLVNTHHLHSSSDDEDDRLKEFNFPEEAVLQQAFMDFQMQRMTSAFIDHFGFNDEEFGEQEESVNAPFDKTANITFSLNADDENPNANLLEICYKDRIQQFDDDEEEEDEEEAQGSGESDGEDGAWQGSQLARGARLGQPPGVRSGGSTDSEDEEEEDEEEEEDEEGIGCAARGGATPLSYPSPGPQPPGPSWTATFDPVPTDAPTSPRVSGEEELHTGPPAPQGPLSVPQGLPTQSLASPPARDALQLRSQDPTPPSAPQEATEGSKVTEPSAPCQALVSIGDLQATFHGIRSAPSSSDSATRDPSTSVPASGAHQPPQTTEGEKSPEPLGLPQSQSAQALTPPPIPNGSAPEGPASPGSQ
inactive: [1] -0.098 | [3] 0 | [4] -0.033 | [5] 0.029 | [6] 0.026 | [7] 0.053 | [8] 0.026 | [9] -0.007 | [10] -0.048 | [11] 0.058 | [12] -0.064 | [13] -0.017 | [14] -0.08 | [15] 0.038 | [16] -0.058 | [17] -0.013 | [18] -0.044 | [19] 0.034 | [20] -0.027
active: [2] -0.297

PPP2R5A (UniProt Q15172)
inactive: [1] -0.099 | [3] 0.097 | [4] 0.067 | [5] 0.012 | [6] -0.046 | [7] 0.072 | [8] 0.112 | [9] -0.049 | [11] -0.03 | [12] -0.043 | [13] -0.089 | [14] 0.042 | [15] 0.01 | [16] -0.037 | [17] 0.053 | [18] 0.032 | [19] 0.063 | [20] -0.03
active: [2] -0.295 | [10] -0.305

PRKCG (UniProt P05129)
inactive: [1] -0.253 | [2] -0.062 | [3] 0.058 | [4] 0.086 | [5] -0.078 | [6] -0.117 | [7] 0.058 | [8] 0.044 | [9] 0.093 | [10] -0.176 | [11] 0.011 | [12] -0.373 | [13] -0.076 | [14] -0.025 | [15] 0.088 | [16] -0.015 | [17] -0.021 | [18] -0.164 | [19] 0.19 | [20] -0.02

PPT2 isoform 3 (UniProt Q9UMR5)
UniProt Q9UMR5, sequence (Q9UMR5 whole entry, looked up): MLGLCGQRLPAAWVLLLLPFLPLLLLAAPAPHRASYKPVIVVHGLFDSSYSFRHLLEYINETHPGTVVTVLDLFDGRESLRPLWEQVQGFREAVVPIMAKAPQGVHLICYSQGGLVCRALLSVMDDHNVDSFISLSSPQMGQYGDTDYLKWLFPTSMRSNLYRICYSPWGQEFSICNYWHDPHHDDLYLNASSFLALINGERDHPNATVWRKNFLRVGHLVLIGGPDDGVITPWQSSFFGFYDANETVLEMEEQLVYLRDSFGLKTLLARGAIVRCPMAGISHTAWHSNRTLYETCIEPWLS
inactive: [3] -0.006 | [4] -0.021 | [5] 0.005 | [6] 0.206 | [7] -0.068 | [8] 0.048 | [9] -0.051 | [11] 0.042 | [12] 0.022 | [13] -0.04 | [14] 0.018 | [15] 0 | [16] -0.023 | [17] 0.025 | [18] 0.038 | [19] -0.003 | [20] 0.029
active: [1] -0.57 | [2] -0.87 | [10] -0.682

PEA15 isoform 2 (UniProt Q15121)
UniProt Q15121, sequence (Q15121 whole entry, looked up): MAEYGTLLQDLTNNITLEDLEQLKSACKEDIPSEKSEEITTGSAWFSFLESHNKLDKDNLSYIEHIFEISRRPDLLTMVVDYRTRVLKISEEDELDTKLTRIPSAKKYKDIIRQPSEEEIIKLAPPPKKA
inactive: [1] -0.078 | [2] -0.162 | [3] -0.018 | [4] 0 | [5] 0.083 | [6] 0.022 | [7] 0.004 | [8] 0.025 | [9] -0.002 | [10] 0.039 | [11] 0.05 | [12] -0.02 | [13] -0.061 | [14] -0.009 | [15] -0.147 | [16] -0.026 | [17] -0.037 | [18] 0.009 | [19] 0.035 | [20] 0.034

PSMD5 (UniProt Q16401)
active: [2] -0.225
inactive: [1] -0.112 | [3] 0.013 | [4] 0.027 | [5] 0 | [6] -0.026 | [7] -0.011 | [8] 0.012 | [9] -0.043 | [10] -0.038 | [11] 0.019 | [12] -0.014 | [13] -0.047 | [14] -0.037 | [15] 0.016 | [16] -0.049 | [17] -0.045 | [18] -0.028 | [19] 0.008 | [20] 0.031

PTTG1 (UniProt O95997)
UniProt O95997, sequence (O95997 whole entry, looked up): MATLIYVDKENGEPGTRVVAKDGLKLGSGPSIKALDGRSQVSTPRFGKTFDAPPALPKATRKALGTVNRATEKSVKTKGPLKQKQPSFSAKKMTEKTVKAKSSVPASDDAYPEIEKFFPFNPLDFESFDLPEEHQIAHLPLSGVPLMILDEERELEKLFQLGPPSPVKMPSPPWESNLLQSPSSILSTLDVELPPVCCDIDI
inactive: [1] 0.105 | [2] 0.124 | [3] 0.008 | [5] 0.008 | [6] 0.057 | [7] -0.02 | [8] 0.008 | [9] 0.008 | [10] -0.092 | [11] -0.061 | [12] -0.004 | [13] 0.004 | [14] 0.141 | [15] -0.145 | [16] -0.029 | [17] -0.145 | [18] -0.088 | [19] -0.001 | [20] 0.031
active: [4] 0.293

PRPSAP2 (UniProt O60256)
UniProt O60256, sequence (O60256 whole entry, looked up): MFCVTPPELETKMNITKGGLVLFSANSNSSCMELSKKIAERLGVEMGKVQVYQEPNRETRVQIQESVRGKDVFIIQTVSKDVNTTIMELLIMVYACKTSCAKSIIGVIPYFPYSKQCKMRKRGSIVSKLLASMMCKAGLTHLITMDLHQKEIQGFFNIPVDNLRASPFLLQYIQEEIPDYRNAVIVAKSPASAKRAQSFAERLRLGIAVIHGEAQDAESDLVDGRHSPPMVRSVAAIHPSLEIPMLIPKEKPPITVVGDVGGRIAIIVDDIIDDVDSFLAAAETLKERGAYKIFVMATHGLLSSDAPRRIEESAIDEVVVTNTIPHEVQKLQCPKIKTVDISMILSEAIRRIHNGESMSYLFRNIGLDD
inactive: [1] 0.07 | [2] 0.056 | [3] -0.043 | [4] -0.008 | [5] -0.013 | [6] -0.088 | [7] -0.02 | [8] 0.008 | [9] -0.041 | [10] 0.159 | [11] 0.011 | [12] 0.084 | [13] 0.003 | [14] -0.018 | [15] -0.017 | [16] 0.01 | [17] -0.014 | [18] 0.03 | [19] -0.004 | [20] -0.012

PUF60 (UniProt Q9UHX1)
UniProt Q9UHX1, sequence (Q9UHX1 whole entry, looked up): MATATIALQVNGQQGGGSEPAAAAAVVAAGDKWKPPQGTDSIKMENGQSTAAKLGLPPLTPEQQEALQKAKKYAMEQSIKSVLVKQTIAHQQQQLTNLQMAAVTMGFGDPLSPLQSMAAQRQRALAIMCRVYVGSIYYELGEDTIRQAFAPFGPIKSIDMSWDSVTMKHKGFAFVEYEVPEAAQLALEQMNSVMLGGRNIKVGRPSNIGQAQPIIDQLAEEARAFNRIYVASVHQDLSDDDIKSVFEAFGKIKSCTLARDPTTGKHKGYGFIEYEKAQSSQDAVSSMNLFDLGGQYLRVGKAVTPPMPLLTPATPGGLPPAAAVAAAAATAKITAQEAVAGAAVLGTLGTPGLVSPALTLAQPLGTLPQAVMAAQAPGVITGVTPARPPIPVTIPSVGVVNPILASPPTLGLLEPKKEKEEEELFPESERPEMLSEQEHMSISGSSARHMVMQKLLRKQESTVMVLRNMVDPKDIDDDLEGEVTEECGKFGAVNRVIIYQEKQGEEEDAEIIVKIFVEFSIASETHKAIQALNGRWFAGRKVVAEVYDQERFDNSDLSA
active: [2] -0.304
inactive: [1] -0.078 | [3] 0.033 | [4] 0.028 | [5] -0.045 | [6] -0.032 | [7] 0.007 | [8] 0.022 | [9] -0.031 | [10] 0.051 | [11] 0 | [12] -0.035 | [13] -0.138 | [14] 0.048 | [15] -0.197 | [16] -0.173 | [17] -0.003 | [18] -0.007 | [19] 0.049 | [20] -0.012

PPIL1 (UniProt Q9Y3C6)
UniProt Q9Y3C6, sequence (Q9Y3C6 whole entry, looked up): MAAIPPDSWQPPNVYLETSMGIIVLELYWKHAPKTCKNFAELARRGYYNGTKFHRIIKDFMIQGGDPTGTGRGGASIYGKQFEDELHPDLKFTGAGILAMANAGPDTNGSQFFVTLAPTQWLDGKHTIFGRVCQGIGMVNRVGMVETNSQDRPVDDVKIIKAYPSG
inactive: [1] 0.014 | [2] -0.051 | [3] 0.01 | [4] -0.024 | [5] -0.042 | [6] 0.02 | [7] -0.014 | [8] 0.035 | [9] 0.049 | [10] 0.018 | [11] -0.007 | [12] -0.088 | [13] 0.096 | [14] -0.016 | [15] 0.042 | [16] 0.09 | [17] 0.056 | [18] -0.062 | [19] 0.052 | [20] -0.042

PI4K2A (UniProt Q9BTU6)
UniProt Q9BTU6, sequence (Q9BTU6 whole entry, looked up): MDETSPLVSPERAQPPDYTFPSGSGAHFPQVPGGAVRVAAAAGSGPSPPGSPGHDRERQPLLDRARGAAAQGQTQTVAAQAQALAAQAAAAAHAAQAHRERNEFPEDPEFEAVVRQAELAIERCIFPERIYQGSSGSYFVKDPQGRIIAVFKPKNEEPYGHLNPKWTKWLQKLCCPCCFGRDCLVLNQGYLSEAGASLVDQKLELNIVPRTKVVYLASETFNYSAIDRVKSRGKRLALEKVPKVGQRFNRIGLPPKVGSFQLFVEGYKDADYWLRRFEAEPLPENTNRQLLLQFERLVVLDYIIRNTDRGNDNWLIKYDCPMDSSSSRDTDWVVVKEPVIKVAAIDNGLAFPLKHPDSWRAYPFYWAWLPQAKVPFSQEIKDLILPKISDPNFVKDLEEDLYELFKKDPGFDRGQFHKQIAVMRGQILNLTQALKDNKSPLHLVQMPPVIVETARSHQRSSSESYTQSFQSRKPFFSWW
inactive: [1] -0.075 | [2] -0.081 | [3] 0.009 | [4] 0.027 | [5] 0.037 | [6] -0.023 | [7] -0.014 | [8] 0.055 | [9] 0.009 | [10] -0.146 | [11] 0.058 | [12] 0.041 | [13] 0.013 | [14] -0.008 | [15] -0.024 | [16] -0.014 | [17] -0.027 | [18] -0.11 | [19] 0.057 | [20] 0.02

PIR (UniProt O00625)
UniProt O00625, sequence (O00625 whole entry, looked up): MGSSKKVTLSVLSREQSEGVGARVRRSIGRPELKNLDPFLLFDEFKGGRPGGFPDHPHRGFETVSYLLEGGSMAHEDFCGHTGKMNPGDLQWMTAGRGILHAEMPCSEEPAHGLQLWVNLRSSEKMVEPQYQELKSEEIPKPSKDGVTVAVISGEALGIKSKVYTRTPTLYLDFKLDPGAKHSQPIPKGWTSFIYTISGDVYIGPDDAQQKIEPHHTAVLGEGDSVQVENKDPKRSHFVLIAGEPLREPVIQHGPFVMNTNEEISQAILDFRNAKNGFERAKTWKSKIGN
inactive: [1] -0.041 | [2] -0.069 | [3] -0.028 | [4] 0.034 | [5] 0.097 | [6] -0.006 | [7] 0.031 | [8] 0.02 | [9] -0.06 | [10] -0.052 | [11] 0.025 | [12] -0.01 | [13] -0.068 | [15] -0.002 | [16] -0.09 | [17] 0.045 | [18] 0 | [19] -0.045 | [20] 0.012
active: [14] -0.284

PTP4A1 (UniProt Q93096)
UniProt Q93096, sequence (Q93096 whole entry, looked up): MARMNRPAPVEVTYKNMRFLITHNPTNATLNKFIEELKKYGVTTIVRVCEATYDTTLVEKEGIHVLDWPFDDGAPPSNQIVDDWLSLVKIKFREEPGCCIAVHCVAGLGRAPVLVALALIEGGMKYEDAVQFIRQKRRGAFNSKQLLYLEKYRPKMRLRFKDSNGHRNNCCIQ
active: [13] -0.34 | [16] -0.447
inactive: [1] 0.025 | [2] 0.019 | [3] 0.036 | [4] 0.065 | [5] 0.029 | [6] -0.055 | [7] -0.044 | [8] -0.011 | [9] -0.043 | [10] 0.022 | [11] -0.058 | [12] 0.061 | [14] 0.036 | [15] 0.02 | [17] -0.038 | [18] 0.04 | [19] -0.027 | [20] 0.029
